The record followed here is PubChem BioAssay (NCATS).

Test [1] relates to Zika virus NS2B-NS3 protease (linked construct). Put plainly: Primary screen NINDS Rhodamine qHTS for Zika virus inhibitors (AID 1347160). Also: nearly all actives have a fitted effect of over 55% in size. A digest of the protocol: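 Enzyme (25 nM, linked NS2B-NS3) was preincubated 15 min with compound in 10 mM Tris-HCl pH 8.0, 0.01% Tween 20. Rhodamine110 substrate (1.5 microM) was then added and fluorescence read at start and after 15 min.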

Test [2] has as its target Calcium and integrin-binding protein 1 (Homo sapiens) (UniProt Q99828). Nature of the test: Primary qHTS for Identification of Calcium Integrin Binding Protein 1 (CIB1) Competitor (AID 1508620). Also: potency is read from the fitted curve at half-maximal effect. A digest of the protocol:
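CIB1-GST (1 uM final) and compound incubated 15 min at room temperature before adding FITC-alphaIIb peptide tracer (100 nM final). Competition for binding read by fluorescence polarization (ex 480, em 540) after another 15 min at room temperature.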
For orientation: Quantitative high-throughput screening tests each substance at several concentrations.

Test [3] can be described thus: Primary qHTS for inhibitors of nuclear receptor binding SET domain protein 2 (NSD2) in an isogenic RCH-ACV NSD2 p.E1099K mutant (9B) (AID 1645876). Also: nearly all actives have a fitted effect of over 70% in size. Also: potency is read from the fitted curve at half-maximal effect.
In test [4] the target is Glutathione peroxidase 1 (Homo sapiens) (UniProt P07203). Put plainly: Primary qHTS Assay for Inhibitors of Recombinant Selenoprotein Glutathione Peroxidase 1 (GPX1) (AID 1845191). Also: nearly all actives have a fitted effect of over 65% in size. The method, boiled down: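 NADPH consumption tracked by fluorescence at 340/450 nm between t=0 and t=15 min, room temperature. Final mix: 10 nM GPX1, 100 nM glutathione reductase, 1 mM GSH, 0.5 mM NADPH, 0.5 mM cumene hydroperoxide, 0.01% BSA; 30 min compound–enzyme preincubation.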
Glutathione peroxidase 1 (Homo sapiens), sequence (P07203 whole entry, looked up): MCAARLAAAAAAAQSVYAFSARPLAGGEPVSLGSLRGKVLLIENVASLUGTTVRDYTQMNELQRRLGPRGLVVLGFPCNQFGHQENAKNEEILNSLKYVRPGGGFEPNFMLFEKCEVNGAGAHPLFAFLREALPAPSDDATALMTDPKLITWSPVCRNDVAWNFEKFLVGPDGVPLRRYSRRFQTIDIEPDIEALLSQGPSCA

In test [5] the target is Phospholipid hydroperoxide glutathione peroxidase GPX4 (Homo sapiens) (UniProt P36969). Nature of the test: Primary qHTS Assay for Inhibitors of Recombinant Selenoprotein Glutathione Peroxidase 4 (GPX4) (AID 1845192). Also: nearly all actives have a fitted effect of over 65% in size. A digest of the protocol: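 NADPH consumption followed by fluorescence at 340/450 nm, t=0 and after 15 min at room temperature. Reaction started with cumene hydroperoxide (0.5 mM final) after 30 min compound–GPX4 preincubation; final 200 nM GPX4, 100 nM GR, 1 mM GSH, 0.5 mM NADPH.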
Phospholipid hydroperoxide glutathione peroxidase GPX4 (Homo sapiens), sequence (P36969 whole entry, looked up): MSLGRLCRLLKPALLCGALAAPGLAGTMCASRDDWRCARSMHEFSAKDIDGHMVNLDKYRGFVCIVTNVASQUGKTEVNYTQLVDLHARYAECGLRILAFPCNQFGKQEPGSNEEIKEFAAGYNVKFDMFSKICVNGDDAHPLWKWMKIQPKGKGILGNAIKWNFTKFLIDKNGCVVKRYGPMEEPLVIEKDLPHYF

The target of test [6] is Luciferin 4-monooxygenase (Photinus pyralis) (UniProt P08659). Nature of the test: Primary firefly luciferase (FLuc) qHTS assay for identification of artifact compounds. (AID 1845220).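 Also: plate controls were DMSO vehicle for no effect and no enzyme for full effect; nearly all actives have a fitted effect of over 60% in size.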 As to conditions: outcome: dose series up to 54.1 µM unless noted. The method, boiled down: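 Compounds sat 15 min at room temperature with 10 uM luciferin and 10 uM ATP (pH 7.6 Tris acetate). Firefly luciferase (10 nM final) was then added, and luminescence was read 5 min later. Data normalized to no-enzyme and DMSO controls were Hill-fitted.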

For test [7], the system named is Nanoluciferase (engineered Oplophorus gracilirostris luciferase). Nature of the test: Primary Nanoluciferase (NLuc) qHTS assay for identification of artifact compounds. (AID 1845222).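 Also: 0% = DMSO and -100% = no enzyme.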 A digest of the protocol:
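Luminescence from secreted NLuc (filtered, 1:55-diluted S16 cell medium) read 5 min after Nano-Glo substrate; compounds preincubated 15 min, RT. Hill fits of inhibition normalized to DMSO and no-enzyme.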

Another test deals with CRL-7250. Nature of the test: Cytotoxic Profiling of Annotated Libraries Using Quantitative High-Throughput Screening (AID 1296008). Also: nearly all actives have a fitted effect of over 60% in size. Also: potency is read from the fitted curve at half-maximal effect. As to max response: % is scaled to controls: 0 for no effect and ±100 for the full control effect. As to conditions: Five cell lines viability, CellTiter-Glo ATP luminescence, 48-72 h; max response: stronger effect = lower value. A digest of the protocol:
(§1)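 Cytotoxicity was measured as CellTiter-Glo ATP luminescence, read after 10 min at room temperature. Compound treatment of the cells lasted 48 or 72 hr at 37 degrees Celsius in a qHTS format.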
On the technique in general: In ATP-based viability assays light output follows the ATP content of the culture.

Another test relates to HEK293. The description is as above. Conditions: Five cell lines viability, CellTiter-Glo ATP luminescence, 48-72 h; max response: stronger effect = lower value. The method, boiled down: as §1
In another test the test system is HaCat. Described as above. As to conditions: Five cell lines viability, CellTiter-Glo ATP luminescence, 48-72 h; max response: stronger effect = lower value. The method, boiled down:
as §1

In the next test the test system is NIH3T3. The description is as above. As to conditions: Five cell lines viability, CellTiter-Glo ATP luminescence, 48-72 h; max response: stronger effect = lower value. The method, boiled down:
as §1

The subject of the next test is CASKI. Nature of the test: Primary qHTS to identify gynecologic anti-cancer compounds using libraries of approved drugs and bioactive compounds (AID 1345084). Also: nearly all actives have a fitted effect of over 55% in size. Also: potency is read from the fitted curve at half-maximal effect. Conditions: Gynecologic cancer cell panel viability, ATPlite luminescence, 48 h; series mostly up to 57.5 µM. A digest of the protocol:
(§2)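 Cells, 1,000 per well, were allowed to settle for 16 h at 37 C before compound addition. Five concentrations were tested for 48 h, and viability was read by ATPlite luminescence after 15 min at room temperature.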

The subject of a further test is Es-2. The test is described as above. Conditions: Gynecologic cancer cell panel viability, ATPlite luminescence, 48 h; series mostly up to 57.5 µM. The method, boiled down:
as §2

For a further test, the system named is Hek293T. The description is as above. Conditions: Gynecologic cancer cell panel viability, ATPlite luminescence, 48 h, control line for the selectivity index; series mostly up to 57.5 µM. The method, boiled down:
as §2

The next test concerns JEG-3. Described as above. As to conditions: Gynecologic cancer cell panel viability, ATPlite luminescence, 48 h; series mostly up to 57.5 µM. The method, boiled down: as §2
A further test relates to PA-1. The test is described as above. Conditions: Gynecologic cancer cell panel viability, ATPlite luminescence, 48 h; series mostly up to 57.5 µM. A digest of the protocol:
as §2

Another test relates to Tov-21-G. Described as above. Conditions: Gynecologic cancer cell panel viability, ATPlite luminescence, 48 h; series mostly up to 57.5 µM. The method, boiled down:
as §2

The subject of a further test is Tov112D. The description is as above. Conditions: Gynecologic cancer cell panel viability, ATPlite luminescence, 48 h; series mostly up to 57.5 µM. The method, boiled down: as §2
For a further test, the system named is C33A. The description is as above. As to conditions: Gynecologic cancer cell panel viability, ATPlite luminescence, 48 h; series mostly up to 57.5 µM. A digest of the protocol:
as §2

In another test the test system is OV90. The test is described as above. As to conditions: Gynecologic cancer cell panel viability, ATPlite luminescence, 48 h; series mostly up to 57.5 µM. A digest of the protocol: as §2

Molecules are shown by their SMILES. Unmarked numbers belong to inactive results. Results filed as inconclusive are left out. The source made the active and inactive calls. Calls follow the shape of the dose curve; as a rule, active = well fitted curve in the direction sought with a large enough effect; inconclusive = small, poorly fitted or top-dose-only effect, or another doubt; inactive = no such curve, though single readings can be large; an effect the other way counts as inactive or inconclusive.

Calcium and integrin-binding protein 1 (Homo sapiens), sequence (Q99828 whole entry, looked up): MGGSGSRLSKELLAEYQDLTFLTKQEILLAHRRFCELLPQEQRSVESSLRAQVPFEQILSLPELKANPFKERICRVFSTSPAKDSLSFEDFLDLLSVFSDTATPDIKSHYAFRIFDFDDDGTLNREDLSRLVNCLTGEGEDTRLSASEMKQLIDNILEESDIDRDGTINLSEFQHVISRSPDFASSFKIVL

In the case of `C=C1[C@@H](C)[C@H]2[C@H](Cc3ccccc3)NC(=O)[C@]23OC(=O)/C=C/C(=O)CCC[C@@H](C)C/C=C/[C@H]3[C@@H]1O`, the Potency entry (in test [1]; in test [4]; in test [5]; in test [7]; with JEG-3) was “inactive” in each case. Also, the Potency is 20000 nM (active) in test [2]; 1450 nM (active) in test [3]; 1640 nM (active) in the test with CRL-7250; 1840 nM (active) in the test with HEK293; 20600 nM (active) in the test with HaCat; 1160 nM (active) with NIH3T3. Also, the Potency is 15800 nM (active) with CASKI; 14100 nM (active) with Es-2; 15800 nM (active) in the test with Hek293T; 20000 nM (active) in the test on PA-1; 15800 nM (active) in the test with Tov-21-G; 15800 nM (active) in the test on Tov112D. Moreover, the compound was classed as inactive in test [6].

As to `CC(=O)OC[C@]12C[C@H](OC(=O)CC(C)C)C(C)=C[C@H]1O[C@@H]1[C@H](O)[C@@H](O)[C@@]2(C)[C@]12CO2`, the Potency result in test [1], in test [2], in test [4], in test [5] and in test [7] was “inactive” throughout. The Potency in test [3] was 25.2 nM (active); with CRL-7250, 142 nM (active); with HEK293, 25.2 nM (active); in the test on HaCat, 252 nM (active); in the test with NIH3T3, 100 nM (active); in the test on CASKI it was 224 nM (active). Also, the Potency is 178 nM (active) in the test on Es-2; 79.4 nM (active) with Hek293T; 1580 nM (active) in the test on JEG-3; 355 nM (active) in the test on Tov-21-G; 316 nM (active) in the test on Tov112D. Also, the result in [6] was inactive.

On to `OCc1nnc2n1-c1ccc(Cl)cc1C(c1ccccc1Cl)=NC2`, for which the Potency entry in test [1], in test [2], in test [3], in test [4], in test [5] and in test [7] was “inactive” each time. Moreover, the Potency entry in the test with C33A, in the test with CASKI, with Es-2, in the test with Hek293T, in the test with JEG-3 and in the test on OV90 was “inactive” in each case. Further, the Potency result in the test on Tov-21-G and in the test with Tov112D was “inactive” throughout. In addition, in test [6], the outcome was inactive. For the same compound, the max response with CRL-7250 is 0.641%; in the test with HEK293 it was -7.41%; with HaCat it was -38%.

On to `C[C@]12CC[C@H](O)C[C@H]1CC[C@@H]1[C@@H]2[C@H](O)C(=O)[C@]2(C)[C@@H](c3ccc(=O)oc3)CC[C@]12O`, for which the Potency result in test [1], in [2], in test [5] and in test [7] was “inactive” in each case. In addition, the Potency in test [3] was 20.5 nM (active); in the test with CRL-7250, 41.1 nM (active); in the test on HEK293 it was 32.6 nM (active); in the test with HaCat, 130 nM (active); in the test with CASKI, 398 nM (active); in the test with Es-2 it was 89.1 nM (active). Besides, the Potency is 282 nM (active) with OV90 and 79.4 nM (active) in the test with PA-1. The call in test [6] was inactive. Besides, the max response in the test on NIH3T3 was -1.67%.

On to `COC1CC(O[C@H]2CC[C@@]3(C)C(CCC4C3CC[C@]3(C)[C@@H](C5=CC(=O)OC5)CC[C@]43O)C2)OC(C)C1O` (stereo not given in full), for which the Potency result in test [1], in test [2], in test [4], in test [5] and in [7] was “inactive” each time. The Potency in test [3] is 14.2 nM (active); in the test on CRL-7250 it was 31.7 nM (active); in the test with HEK293, 79.6 nM (active); in the test with HaCat, 178 nM (active); in the test on C33A, 100 nM (active); with CASKI it was 141 nM (active). The Potency in the test with Es-2 was 158 nM (active); in the test with Hek293T it was 141 nM (active); in the test on OV90, 398 nM (active); in the test with Tov-21-G, 89.1 nM (active). In addition, the compound was called inactive in test [6]. Besides, the max response in the test with NIH3T3 is -0.0473%.

Regarding `C[C@H]1O[C@@H](n2cnc3c(N)ncnc32)C[C@@H]1O`, the Potency result in test [1], in test [2], in test [3], in test [4], in test [5] and in test [7] was “inactive” throughout. Further, the Potency result in the test on C33A, in the test on CASKI, in the test with Es-2, in the test with Hek293T, with JEG-3 and in the test on OV90 was “inactive” each time. In addition, the Potency result in the test on PA-1, in the test on Tov-21-G and with Tov112D was “inactive” each time. Further, the result in test [6] was inactive. Moreover, the max response was 0.373% in the test with CRL-7250, 0.909% in the test on HEK293, 3.49% in the test with HaCat and 1.47% with NIH3T3.

On to `COc1ccsc1CNCC[C@@]1(c2ccccn2)CCOC2(CCCC2)C1`, for which the Potency entry (in test [1]; in test [2]; in test [3]; in [4]; in [7]; in the test with C33A) was “inactive” each time. For the same compound, the Potency entry with CASKI, in the test on Es-2, in the test on Hek293T, with JEG-3, in the test with OV90 and in the test on PA-1 was “inactive” throughout. The Potency entry with Tov-21-G and with Tov112D was “inactive” throughout. In test [6], the compound was classed as inactive. In addition, the max response was -5.82% in the test on CRL-7250, -0.102% with HEK293, -8.27% in the test on HaCat and -1.76% with NIH3T3.

Turning to `C[C@H](CCC(=O)O)C[C@H](C)C[C@H](C)C(=O)/C=C(\O)[C@H](C)C[C@H](C)C/C=C/[C@@H](C)[C@@H](O)[C@@H](C)[C@@H](O)C[C@@H]1CC[C@@](C)([C@H]2CC[C@@](C)([C@@H](C)O)O2)O1`, the Potency entry (in [1]; in test [2]; in test [4]; in test [5]; in test [7]; with C33A) was “inactive” throughout. Besides, the Potency entry in the test with CASKI, in the test on Es-2, in the test on Hek293T, in the test with JEG-3, with PA-1 and in the test with Tov112D was “inactive” each time. Moreover, the Potency in [3] is 7090 nM (active); with CRL-7250, 3170 nM (active); in the test on HEK293, 5020 nM (active). In addition, the outcome in [6] was inactive. Besides, the max response in the test on HaCat was -1.41%.
